Results: PubChem BioAssay (NCATS)
Inconclusive results are not listed. Where a call stands in place of a potency, no number is given. Activity calls are given as the source filed them. Unless noted, the call rests on the fitted dose curve; in most records, active means well fitted curve in the direction sought with a large enough effect; inconclusive means small, poorly fitted or top-dose-only effect, or another doubt; inactive means no such curve, though single readings can be large; an effect the other way counts as inactive or inconclusive.

Assays:
[1] = molecular target: Calcium and integrin-binding protein 1 (Homo sapiens) (UniProt Q99828); assay: Primary qHTS for Identification of Calcium Integrin Binding Protein 1 (CIB1) Competitor (AID 1508620); conditions: CIB1-GST / FITC-alphaIIb peptide fluorescence polarization; series mostly up to 114 µM
How it was run: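 CIB1-GST (1 uM final) and compound incubated 15 min at room temperature before adding FITC-alphaIIb peptide tracer (100 nM final). Competition for binding read by fluorescence polarization (ex 480, em 540) after another 15 min at room temperature.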

[2] = molecular target: Cytochrome P450 2D6 (Homo sapiens) (UniProt P10635); assay: Cytochrome P450 family 2 subfamily D member 6 (CYP2D6) small molecule antagonists: luciferase biochemical (cell-free) qHTS assay (AID 1645840; active means well fitted curve in the direction sought with a large enough effect in the repeat runs; an effect the other way counts as inactive or inconclusive; further: nearly all actives have a fitted effect of over 55% in size); conditions: P450-Glo CYP2D6 enzyme, luciferin luminescence, 1 h; series mostly up to 57.4 µM
How it was run: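 P450-Glo CYP2D6 system: proluciferin substrate converted by enzyme to luciferin, read by luminescence proportional to activity. Enzyme-substrate mix with compound 10 min at room temperature, then NADPH regeneration 1 h before detection reagent.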
Potency means the concentration at half of the fitted maximal effect.

Chain of Calcium and integrin-binding protein 1 (Homo sapiens) (Q99828 whole entry, looked up): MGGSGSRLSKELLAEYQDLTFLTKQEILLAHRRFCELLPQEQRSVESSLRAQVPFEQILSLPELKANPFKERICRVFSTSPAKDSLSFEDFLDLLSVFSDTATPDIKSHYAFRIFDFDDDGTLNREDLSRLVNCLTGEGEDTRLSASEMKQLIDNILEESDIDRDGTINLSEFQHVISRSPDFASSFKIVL
Chain of Cytochrome P450 2D6 (Homo sapiens) (P10635 whole entry, looked up): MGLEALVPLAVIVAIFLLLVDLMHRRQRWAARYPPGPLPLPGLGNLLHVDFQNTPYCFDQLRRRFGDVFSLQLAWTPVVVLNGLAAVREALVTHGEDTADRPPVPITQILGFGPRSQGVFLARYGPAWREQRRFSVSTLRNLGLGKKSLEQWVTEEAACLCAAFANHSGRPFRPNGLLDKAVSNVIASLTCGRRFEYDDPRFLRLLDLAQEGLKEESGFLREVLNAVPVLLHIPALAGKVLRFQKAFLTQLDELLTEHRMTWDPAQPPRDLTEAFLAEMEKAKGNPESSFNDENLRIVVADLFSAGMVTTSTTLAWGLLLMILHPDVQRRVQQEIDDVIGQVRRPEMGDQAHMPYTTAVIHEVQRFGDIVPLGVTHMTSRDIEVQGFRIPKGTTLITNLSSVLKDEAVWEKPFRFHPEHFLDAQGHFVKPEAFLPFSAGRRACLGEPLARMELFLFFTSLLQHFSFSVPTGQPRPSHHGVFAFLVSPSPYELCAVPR

Compound | Potency [1] | Potency [2]
CCCc1cc(C)n(C)c(=O)c1CN(C)C(=O)c1cc(-c2ccc(N3CCN(C(C)C)CC3)nc2)cc2c1cnn2C(C)C | inactive | inactive
COc1ccc2c(NC(=O)Nc3cccc(C(F)(F)F)n3)ccnc2c1 | inactive | inactive
O=S(=O)(N[C@H]1CCCC[C@@H]1N1CCOCC1)c1ccc(Cl)cc1 | inactive | 5.35 µM (active)
O=C(NC1(c2ccccc2)CC1)c1c(CN2CCC(N3CCCCC3)CC2)c(-c2cccc(C(F)(F)F)c2)nc2cc(Br)ccc12 | inactive | 4.77 µM (active)
CC(C)NC(=O)COc1cccc(-c2nc(Nc3ccc4[nH]ncc4c3)c3ccccc3n2)c1 | inactive | 2.68 µM (active)
CC1=C(c2ccc(NC(=O)c3c(F)cccc3F)cc2)CN(c2nccs2)CC1 | inactive | inactive
Cc1c(NC(=O)c2cc3c(s2)CCCC3)cccc1-c1cn(C)c(=O)c(Nc2ccc(C3C(=O)N(C)CCN3C)cc2)n1 (stereo not given) | inactive | inactive
Cc1cn2c(n1)Cc1ccc(Cl)cc1C(c1ccc(N)cc1)=N2 | inactive | 16.9 µM (active)
Nc1ncnc2c1c(-c1ccc(Cl)cc1)nn2-c1cccc(-c2cnnn2Cc2cccc(-c3ccccc3)c2)c1 | inactive | inactive
O=c1nc(-c2ccccn2)sc2ccccc12 | 28.2 µM (active) | inactive
O=C(C(Cc1cccc(C(F)(F)F)c1)NS(=O)(=O)c1cc(F)c2c(c1)CCNC2)N1CCCC1 (stereo not given) | inactive | 13.5 µM (active)
CCC(C)CNCC(=O)N1CCC2SC=CC2C1COc1cccc(C)c1 (stereo not given) | inactive | 0.0756 µM (active)
O=C(c1ccccn1)N(Cc1cccs1)C1(C(=O)NC2CCCCC2)CCCCC1 | inactive | inactive
CC1(C)OC[C@H](NC(=O)Nc2ccc(Br)cc2Br)[C@H](c2ccccc2)O1 | inactive | inactive
CCn1c(-c2nonc2N)nc2c(C#CCO)ncc(OCCCN)c21 | inactive | inactive
Nc1ncnc2c1c(-c1ccc(Oc3ccccc3)cc1)nn2[C@@H]1CCCNC1 | inactive | 15.1 µM (active)
CCCNCCc1ccc(NS(=O)(=O)c2ccc(OC(F)(F)F)cc2)cc1 | inactive | 1.34 µM (active)
C=CC(=O)Nc1cccc(Nc2nc(Nc3ccc(NC4CN(CCF)C4)cc3OC)ncc2C(F)(F)F)c1 | inactive | 13.5 µM (active)
Cn1nc(-c2ccc(C(F)(F)F)cc2)nc2c(=O)n(C)c(=O)nc1-2 | inactive | 0.239 µM (active)
COc1ccccc1N1CCN(CC(C(=O)NC(C)(C)C)c2ccccc2)CC1 (stereo not given) | inactive | 1.69 µM (active)
